Laboratory results: the supplement of paper PMC10849652
Targets with a hit are over-represented here; the source holds about 7,900 in all. About 0.6% of all pairs of compound and target were hits.

Key:
Test in all cases: log2 fold change, soluble protein after heating vs DMSO (PISA); higher = thermal stabilisation; K562 cells, 10 uM, 30 min; active = over 0.2 and 3.5 SD of the protein, either way, in both replicates (recomputed)
YAE1 = YAE1 (UniProt Q9NRH1)
Outline: (§1)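 K562 cells at 2×10^6 cells/mL were exposed to 10 μM compound for 30 min, then aliquots were heated for 3 min across 48°C-58°C, pooled, and extracted in PBS containing 0.5% NP-40 at 4°C. The supernatant after 21,000xg for 90 min was taken as soluble protein and measured by TMTpro 16plex LC-MS/MS with channel sums equalised. Thermal stability is reported relative to control samples, with values from duplicates. Fold changes are given on a log2 scale.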

YBX1 = YBX1 (UniProt P67809)
Chain of YBX1 (P67809 whole entry, looked up): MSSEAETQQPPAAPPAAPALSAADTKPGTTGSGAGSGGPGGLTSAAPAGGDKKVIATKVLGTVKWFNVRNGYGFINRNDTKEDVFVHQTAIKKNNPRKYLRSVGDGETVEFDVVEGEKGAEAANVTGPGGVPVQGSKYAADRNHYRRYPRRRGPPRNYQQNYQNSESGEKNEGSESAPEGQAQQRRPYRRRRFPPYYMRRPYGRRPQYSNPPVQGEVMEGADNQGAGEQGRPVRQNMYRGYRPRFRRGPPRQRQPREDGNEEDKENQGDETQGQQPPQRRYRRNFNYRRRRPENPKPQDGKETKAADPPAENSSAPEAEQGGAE
Outline: as §1

YES1 = YES1 (UniProt P07947)
Chain of YES1 (P07947 whole entry, looked up): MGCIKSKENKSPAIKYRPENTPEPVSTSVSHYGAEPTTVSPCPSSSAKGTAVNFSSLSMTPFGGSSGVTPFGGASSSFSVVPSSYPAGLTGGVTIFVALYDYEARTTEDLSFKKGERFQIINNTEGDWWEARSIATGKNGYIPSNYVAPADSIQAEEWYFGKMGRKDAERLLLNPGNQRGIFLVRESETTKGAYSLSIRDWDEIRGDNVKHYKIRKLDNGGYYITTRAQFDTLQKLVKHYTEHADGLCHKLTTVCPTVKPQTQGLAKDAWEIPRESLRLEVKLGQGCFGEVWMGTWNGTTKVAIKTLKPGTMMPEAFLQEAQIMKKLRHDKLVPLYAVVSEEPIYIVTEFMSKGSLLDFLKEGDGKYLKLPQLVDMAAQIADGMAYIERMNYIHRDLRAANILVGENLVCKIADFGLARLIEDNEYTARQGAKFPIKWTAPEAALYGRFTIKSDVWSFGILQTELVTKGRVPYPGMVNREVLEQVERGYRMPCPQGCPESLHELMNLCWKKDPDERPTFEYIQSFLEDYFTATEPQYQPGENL
Outline: as §1

YIPF4 = YIPF4 (UniProt Q9BSR8)
Outline: as §1

YIPF5 isoform 3 = YIPF5 isoform 3 (UniProt Q969M3)
Chain of YIPF5 isoform 3 (Q969M3 whole entry, looked up, canonical isoform): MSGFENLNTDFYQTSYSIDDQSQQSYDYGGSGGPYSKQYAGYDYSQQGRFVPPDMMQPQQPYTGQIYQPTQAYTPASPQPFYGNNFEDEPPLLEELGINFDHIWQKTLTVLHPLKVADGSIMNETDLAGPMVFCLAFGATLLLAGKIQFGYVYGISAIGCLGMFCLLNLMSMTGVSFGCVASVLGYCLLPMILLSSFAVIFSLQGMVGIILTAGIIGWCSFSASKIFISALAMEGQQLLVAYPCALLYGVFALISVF
Outline: as §1

YIPF6 = YIPF6 (UniProt Q96EC8)
Outline: as §1

YLPM1 = YLPM1 (UniProt P49750)
Outline: as §1

YOD1 = YOD1 (UniProt Q5VVQ6)
Chain of YOD1 (Q5VVQ6 whole entry, looked up): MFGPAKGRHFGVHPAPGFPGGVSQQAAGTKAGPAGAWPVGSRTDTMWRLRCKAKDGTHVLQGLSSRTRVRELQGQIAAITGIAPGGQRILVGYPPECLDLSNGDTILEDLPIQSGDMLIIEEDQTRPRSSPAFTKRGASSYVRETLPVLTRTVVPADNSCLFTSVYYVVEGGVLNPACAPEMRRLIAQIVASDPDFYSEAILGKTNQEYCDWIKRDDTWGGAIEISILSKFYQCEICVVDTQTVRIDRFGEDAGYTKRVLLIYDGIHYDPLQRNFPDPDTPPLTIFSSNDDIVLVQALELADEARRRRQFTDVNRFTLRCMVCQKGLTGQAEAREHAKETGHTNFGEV
Outline: as §1

YPEL5 = YPEL5 (UniProt P62699)
Chain of YPEL5 (P62699 whole entry, looked up): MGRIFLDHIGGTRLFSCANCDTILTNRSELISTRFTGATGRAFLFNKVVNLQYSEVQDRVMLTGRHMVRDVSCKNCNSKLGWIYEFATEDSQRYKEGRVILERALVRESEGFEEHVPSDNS
Outline: as §1

YWHAB = YWHAB (UniProt P31946)
Outline: as §1

YWHAQ = YWHAQ (UniProt P27348)
Chain of YWHAQ (P27348 whole entry, looked up): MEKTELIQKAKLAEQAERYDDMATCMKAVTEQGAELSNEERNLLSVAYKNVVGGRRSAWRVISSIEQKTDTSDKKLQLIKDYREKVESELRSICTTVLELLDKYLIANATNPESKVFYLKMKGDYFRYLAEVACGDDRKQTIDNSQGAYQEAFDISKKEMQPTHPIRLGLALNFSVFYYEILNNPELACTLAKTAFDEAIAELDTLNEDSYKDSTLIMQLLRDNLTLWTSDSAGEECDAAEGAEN
Outline: as §1

YWHAZ [1] = target: YWHAZ (UniProt E7ESK7)
Outline: as §1

YWHAZ [2] = target: YWHAZ (UniProt P63104)
Chain of YWHAZ (UniProt P63104) (P63104 whole entry, looked up): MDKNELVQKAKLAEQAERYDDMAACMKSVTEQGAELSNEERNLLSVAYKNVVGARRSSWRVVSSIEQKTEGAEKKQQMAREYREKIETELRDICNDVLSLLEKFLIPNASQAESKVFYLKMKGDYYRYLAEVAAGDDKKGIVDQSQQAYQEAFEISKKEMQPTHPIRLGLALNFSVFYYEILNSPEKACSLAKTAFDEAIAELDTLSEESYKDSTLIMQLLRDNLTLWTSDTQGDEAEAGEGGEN
Outline: as §1

YY1 = YY1 (UniProt P25490)
Outline: as §1

ZADH2 = ZADH2 (UniProt Q8N4Q0)
Chain of ZADH2 (Q8N4Q0 whole entry, looked up): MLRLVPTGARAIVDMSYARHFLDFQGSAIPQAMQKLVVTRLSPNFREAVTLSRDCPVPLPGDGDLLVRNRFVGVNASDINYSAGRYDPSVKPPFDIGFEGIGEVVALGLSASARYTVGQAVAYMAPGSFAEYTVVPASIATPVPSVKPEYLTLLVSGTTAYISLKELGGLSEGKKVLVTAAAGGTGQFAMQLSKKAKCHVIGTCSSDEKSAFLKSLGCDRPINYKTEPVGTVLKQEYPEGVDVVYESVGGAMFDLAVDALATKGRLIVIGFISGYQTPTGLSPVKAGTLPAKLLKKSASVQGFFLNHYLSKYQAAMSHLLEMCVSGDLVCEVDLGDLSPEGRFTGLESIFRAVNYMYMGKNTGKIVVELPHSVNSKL
Outline: as §1

ZBTB43 = ZBTB43 (UniProt O43298)
Chain of ZBTB43 (O43298 whole entry, looked up): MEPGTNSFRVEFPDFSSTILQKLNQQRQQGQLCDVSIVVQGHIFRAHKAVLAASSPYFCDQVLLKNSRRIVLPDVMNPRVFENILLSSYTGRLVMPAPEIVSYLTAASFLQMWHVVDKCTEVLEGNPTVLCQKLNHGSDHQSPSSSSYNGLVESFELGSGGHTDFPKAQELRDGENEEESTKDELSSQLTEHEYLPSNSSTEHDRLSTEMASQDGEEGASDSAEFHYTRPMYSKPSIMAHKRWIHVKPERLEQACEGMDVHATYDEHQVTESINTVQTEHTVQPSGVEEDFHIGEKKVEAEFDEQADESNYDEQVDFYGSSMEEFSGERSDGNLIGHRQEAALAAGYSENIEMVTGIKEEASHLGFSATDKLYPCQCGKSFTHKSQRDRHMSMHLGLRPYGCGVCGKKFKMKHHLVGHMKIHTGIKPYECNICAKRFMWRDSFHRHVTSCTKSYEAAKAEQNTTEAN
Outline: as §1

ZC3H18 = ZC3H18 (UniProt Q86VM9)
Chain of ZC3H18 (Q86VM9 whole entry, looked up): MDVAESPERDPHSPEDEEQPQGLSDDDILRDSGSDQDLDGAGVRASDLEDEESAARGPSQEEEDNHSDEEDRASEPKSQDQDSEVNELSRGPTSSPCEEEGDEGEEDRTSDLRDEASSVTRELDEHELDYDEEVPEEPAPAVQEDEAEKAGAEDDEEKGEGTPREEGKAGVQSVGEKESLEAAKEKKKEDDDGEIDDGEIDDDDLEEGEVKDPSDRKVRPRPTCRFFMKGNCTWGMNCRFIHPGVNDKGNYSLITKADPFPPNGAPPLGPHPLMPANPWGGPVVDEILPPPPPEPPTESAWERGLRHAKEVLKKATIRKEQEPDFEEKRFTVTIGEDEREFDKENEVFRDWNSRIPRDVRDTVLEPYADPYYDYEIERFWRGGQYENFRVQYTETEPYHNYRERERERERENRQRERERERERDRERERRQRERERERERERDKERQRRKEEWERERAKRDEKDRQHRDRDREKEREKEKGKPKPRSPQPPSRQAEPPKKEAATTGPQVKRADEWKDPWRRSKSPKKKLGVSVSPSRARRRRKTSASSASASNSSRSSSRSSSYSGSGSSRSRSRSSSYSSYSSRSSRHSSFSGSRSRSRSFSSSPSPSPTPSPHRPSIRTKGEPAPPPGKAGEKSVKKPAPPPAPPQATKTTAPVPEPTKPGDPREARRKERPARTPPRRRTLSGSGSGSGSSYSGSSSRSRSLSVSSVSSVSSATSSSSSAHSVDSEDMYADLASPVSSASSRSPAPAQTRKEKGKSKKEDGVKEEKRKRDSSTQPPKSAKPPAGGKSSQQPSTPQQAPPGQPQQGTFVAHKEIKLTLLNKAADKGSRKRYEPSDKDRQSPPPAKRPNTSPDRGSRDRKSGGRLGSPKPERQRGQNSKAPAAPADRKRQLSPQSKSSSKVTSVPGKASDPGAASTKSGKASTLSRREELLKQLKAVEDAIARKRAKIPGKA
Outline: as §1

ZBTB17 isoform 2 = ZBTB17 isoform 2 (UniProt Q13105)
Outline: as §1

ZBTB21 = ZBTB21 (UniProt Q9ULJ3)
Chain of ZBTB21 (Q9ULJ3 whole entry, looked up): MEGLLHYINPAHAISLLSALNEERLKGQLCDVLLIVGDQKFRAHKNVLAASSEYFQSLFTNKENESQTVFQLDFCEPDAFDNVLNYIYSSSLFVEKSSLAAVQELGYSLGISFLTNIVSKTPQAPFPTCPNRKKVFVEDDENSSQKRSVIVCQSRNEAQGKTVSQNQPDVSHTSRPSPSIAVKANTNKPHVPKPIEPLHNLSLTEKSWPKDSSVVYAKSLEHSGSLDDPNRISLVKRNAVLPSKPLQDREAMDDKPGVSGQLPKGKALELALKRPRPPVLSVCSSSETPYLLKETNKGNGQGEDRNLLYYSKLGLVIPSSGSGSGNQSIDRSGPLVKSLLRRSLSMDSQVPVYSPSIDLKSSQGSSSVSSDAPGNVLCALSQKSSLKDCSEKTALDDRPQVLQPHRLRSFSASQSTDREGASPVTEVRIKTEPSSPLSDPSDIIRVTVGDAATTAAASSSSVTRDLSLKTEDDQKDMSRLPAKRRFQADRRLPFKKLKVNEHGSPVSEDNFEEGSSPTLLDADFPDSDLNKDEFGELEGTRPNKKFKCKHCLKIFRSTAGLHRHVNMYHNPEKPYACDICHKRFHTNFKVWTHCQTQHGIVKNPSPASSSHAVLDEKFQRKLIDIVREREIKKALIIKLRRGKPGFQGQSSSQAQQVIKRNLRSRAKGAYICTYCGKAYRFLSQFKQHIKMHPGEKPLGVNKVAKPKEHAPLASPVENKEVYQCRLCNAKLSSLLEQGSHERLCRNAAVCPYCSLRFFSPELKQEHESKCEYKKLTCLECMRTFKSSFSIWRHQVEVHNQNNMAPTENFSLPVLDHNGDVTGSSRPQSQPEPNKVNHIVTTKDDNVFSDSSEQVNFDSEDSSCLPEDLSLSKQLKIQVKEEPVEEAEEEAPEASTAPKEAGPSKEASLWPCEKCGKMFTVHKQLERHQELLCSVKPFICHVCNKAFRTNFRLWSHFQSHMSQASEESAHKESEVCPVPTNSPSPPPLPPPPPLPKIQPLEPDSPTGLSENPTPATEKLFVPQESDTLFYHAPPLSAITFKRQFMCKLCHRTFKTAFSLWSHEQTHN
Outline: as §1

Measured: log2 fold change

CC[C@@H]1C(=O)N(C)c2cnc(Nc3ccc(C(=O)NC4CCN(C)CC4)cc3OC)nc2N1C1CCCC1
inactive: YAE1 -0.022 | YBX1 0.262 | YES1 0.129 | YIPF4 0.022 | YIPF5 isoform 3 0.088 | YIPF6 -0.001 | YLPM1 -0.016 | YOD1 -0.099 | YPEL5 0.024 | YWHAB -0.055 | YWHAQ -0.141 | YWHAZ [1] 0.1 | YWHAZ [2] -0.083 | YY1 -0.149 | ZADH2 0.153 | ZBTB43 -0.061 | ZC3H18 -0.008

NC(=O)c1ccc2nc(-c3ccc(Oc4ccc(Cl)cc4)cc3)[nH]c2c1
inactive: YAE1 0 | YBX1 -0.033 | YES1 0.049 | YIPF4 -0.039 | YIPF5 isoform 3 0.012 | YIPF6 0.005 | YLPM1 0.033 | YOD1 0.019 | YPEL5 -0.021 | YWHAB -0.012 | YWHAQ -0.021 | YWHAZ [2] 0.011 | YY1 0.03 | ZADH2 0.052 | ZBTB17 isoform 2 0.03 | ZBTB21 0.053 | ZBTB43 0.037 | ZC3H18 0.045

Fc1ccc(Cl)cc1-c1nc(Nc2ccncc2)c2nccnc2n1
inactive: YAE1 0.007 | YBX1 -0.273 | YES1 -0.179 | YIPF4 -0.014 | YIPF5 isoform 3 0.024 | YIPF6 0.138 | YLPM1 0.057 | YOD1 0.021 | YPEL5 -0.028 | YWHAB 0.048 | YWHAQ 0.146 | YWHAZ [1] 0.099 | YWHAZ [2] 0.081 | YY1 0.073 | ZADH2 -0.011 | ZBTB21 -0.022 | ZBTB43 -0.194 | ZC3H18 -0.134

COC(=O)N[C@@H](C)CNc1nccc(-c2cn(C(C)C)nc2-c2cc(Cl)cc(NS(C)(=O)=O)c2F)n1 [encorafenib]
inactive: YAE1 0.007 | YBX1 0.041 | YES1 0.242 | YIPF4 -0.038 | YIPF5 isoform 3 0.012 | YIPF6 -0.042 | YLPM1 0.052 | YOD1 0.02 | YPEL5 -0.001 | YWHAB -0.003 | YWHAQ -0.016 | YWHAZ [1] -0.156 | YWHAZ [2] -0.031 | YY1 0.066 | ZADH2 0.045 | ZBTB43 0.065 | ZC3H18 -0.03

Cc1ccc(Sc2cncc3sc(C(N)=O)cc23)cc1
inactive: YAE1 -0.012 | YBX1 -0.124 | YES1 0.03 | YIPF4 -0.023 | YIPF5 isoform 3 0.071 | YIPF6 -0.018 | YLPM1 -0.008 | YOD1 0.009 | YPEL5 0.01 | YWHAB -0.033 | YWHAQ 0.079 | YWHAZ [1] -0.019 | YWHAZ [2] 0.123 | YY1 0.01 | ZADH2 -0.015 | ZBTB21 0.008 | ZC3H18 -0.064

CNc1nc(-c2ccc3c(N)n[nH]c3c2)cc(N2C[C@@H](C(=O)NC3CCCCC3)CC[C@H]2C)n1
inactive: YAE1 -0.092 | YBX1 0.044 | YES1 -0.037 | YIPF4 -0.082 | YIPF5 isoform 3 -0.115 | YIPF6 -0.039 | YLPM1 0.006 | YOD1 0.011 | YPEL5 -0.06 | YWHAB -0.015 | YWHAQ 0.179 | YWHAZ [1] -0.097 | YWHAZ [2] 0.031 | YY1 -0.08 | ZADH2 -0.011 | ZBTB21 -0.111 | ZBTB43 -0.014 | ZC3H18 -0.136

CCN(CC)Cc1ccc2cc(COC(=O)Nc3ccc(C(=O)NO)cc3)ccc2c1 [givinostat]
inactive: YAE1 -0.017 | YBX1 -0.056 | YES1 0.016 | YIPF4 -0.048 | YIPF5 isoform 3 -0.053 | YIPF6 -0.028 | YLPM1 0.061 | YOD1 0.024 | YPEL5 -0.009 | YWHAB -0.026 | YWHAQ -0.039 | YWHAZ [2] -0.001 | YY1 0.02 | ZADH2 -0.066 | ZBTB17 isoform 2 -0.011 | ZBTB21 -0.045 | ZBTB43 -0.006 | ZC3H18 0.106

C[C@H](Nc1ncnc2nc[nH]c12)c1cc2cccc(Cl)c2c(=O)n1-c1ccccc1 [duvelisib]
inactive: YAE1 -0.021 | YBX1 -0.208 | YES1 0.062 | YIPF4 0.163 | YIPF5 isoform 3 -0.107 | YIPF6 0.259 | YLPM1 0.08 | YOD1 0.033 | YPEL5 -0.084 | YWHAB 0.056 | YWHAQ -0.144 | YWHAZ [1] 0.171 | YWHAZ [2] -0.084 | YY1 -0.007 | ZADH2 0.033 | ZBTB21 0.081 | ZBTB43 0.027 | ZC3H18 0.019

CC(C)(C)Cn1c(N)nc2ccc(-c3[nH]c(C(C)(C)C)nc3-c3ccc(F)cc3)nc21 [ralimetinib]
inactive: YAE1 0.023 | YBX1 0.082 | YES1 -0.09 | YIPF4 -0.099 | YIPF5 isoform 3 -0.292 | YIPF6 -0.045 | YLPM1 0.043 | YOD1 -0.001 | YPEL5 -0.111 | YWHAB -0.063 | YWHAQ 0.237 | YWHAZ [1] -0.031 | YWHAZ [2] 0.145 | YY1 0.002 | ZADH2 0.169 | ZBTB21 0.121 | ZBTB43 0.012 | ZC3H18 0.03

CN1CCN(CCOc2cc(OC3CCOCC3)c3c(Nc4c(Cl)ccc5c4OCO5)ncnc3c2)CC1 [saracatinib]
inactive: YAE1 0.025 | YBX1 -0.027 | YIPF4 0.072 | YIPF5 isoform 3 0.007 | YIPF6 -0.023 | YLPM1 0 | YOD1 -0.034 | YPEL5 0.069 | YWHAB 0.014 | YWHAQ 0.234 | YWHAZ [1] -0.076 | YWHAZ [2] 0.064 | YY1 0.047 | ZADH2 0.005 | ZBTB21 -0.149 | ZBTB43 -0.147 | ZC3H18 -0.072
active: YES1 -0.551

CCCS(=O)(=O)Nc1ccc(F)c(C(=O)c2c[nH]c3ncc(Cl)cc23)c1F
inactive: YAE1 -0.037 | YBX1 -0.137 | YES1 -0.217 | YIPF4 -0.01 | YIPF5 isoform 3 -0.096 | YIPF6 0.004 | YLPM1 0.047 | YOD1 0.033 | YPEL5 -0.127 | YWHAB 0.031 | YWHAQ 0.233 | YWHAZ [1] -0.05 | YY1 0.037 | ZADH2 -0.012 | ZBTB21 0.091 | ZC3H18 -0.019
active: YWHAZ [2] 0.228

c1cc(OCCN2CCCCC2)cc(-c2n[nH]c3ccc(-c4nnc[nH]4)cc23)c1
inactive: YAE1 -0.001 | YBX1 -0.156 | YES1 -0.235 | YIPF4 -0.051 | YIPF5 isoform 3 -0.043 | YIPF6 0.036 | YLPM1 0 | YOD1 0.043 | YPEL5 0.067 | YWHAB -0.019 | YWHAQ 0.105 | YWHAZ [1] 0.095 | YWHAZ [2] 0.05 | YY1 -0.052 | ZADH2 -0.017 | ZBTB43 -0.026 | ZC3H18 -0.147

CO[C@H]1C[C@@H]2CC[C@@H](C)[C@@](O)(O2)C(=O)C(=O)N2CCCC[C@H]2C(=O)O[C@H]([C@H](C)C[C@@H]2CC[C@H](n3cnnn3)[C@H](OC)C2)CC(=O)[C@H](C)/C=C(\C)[C@@H](O)[C@@H](OC)C(=O)[C@H](C)C[C@H](C)/C=C/C=C/C=C/1C [zotarolimus]
inactive: YAE1 0 | YBX1 -0.048 | YES1 0.053 | YIPF4 0.015 | YIPF5 isoform 3 0.006 | YIPF6 -0.026 | YLPM1 -0.001 | YOD1 0.05 | YPEL5 0.05 | YWHAB 0.015 | YWHAQ 0.196 | YWHAZ [1] -0.072 | YWHAZ [2] 0.107 | YY1 -0.01 | ZADH2 0.07 | ZBTB21 0.004 | ZBTB43 -0.036 | ZC3H18 0.041

Cc1cc(SCc2sc(-c3ccc(C(F)(F)F)cc3)nc2C)ccc1OCC(=O)O
inactive: YAE1 0.021 | YBX1 -0.024 | YES1 0.06 | YIPF4 -0.04 | YIPF5 isoform 3 0.015 | YIPF6 -0.175 | YLPM1 0 | YOD1 0.061 | YPEL5 0.098 | YWHAB 0.005 | YWHAQ 0.119 | YWHAZ [1] -0.02 | YWHAZ [2] 0.012 | YY1 0.002 | ZADH2 -0.027 | ZBTB21 0.043 | ZBTB43 0.041 | ZC3H18 -0.034

CS(=O)(=O)CCNCc1ccc(-c2ccc3ncnc(Nc4ccc(OCc5cccc(F)c5)c(Cl)c4)c3c2)o1 [lapatinib]
inactive: YAE1 -0.052 | YBX1 0.317 | YES1 0.057 | YIPF4 -0.13 | YIPF5 isoform 3 -0.163 | YIPF6 0.061 | YLPM1 -0.028 | YOD1 0.01 | YPEL5 -0.113 | YWHAB -0.016 | YWHAQ 0.219 | YWHAZ [1] -0.051 | YWHAZ [2] 0.197 | YY1 -0.023 | ZADH2 -0.049 | ZBTB21 0.032 | ZC3H18 0.111

CN(C)CC(=O)Nc1ccc2[nH]c(=O)c3ccccc3c2c1
inactive: YAE1 -0.108 | YBX1 -0.134 | YES1 -0.075 | YIPF4 0.09 | YIPF5 isoform 3 0.014 | YIPF6 -0.012 | YLPM1 -0.037 | YOD1 0.043 | YPEL5 0.008 | YWHAB -0.033 | YWHAQ 0.16 | YWHAZ [2] 0.009 | YY1 -0.047 | ZADH2 0.02 | ZBTB21 0.018 | ZBTB43 -0.07 | ZC3H18 -0.039
